NS3h inh CB – hepatitis C NS3 helicase inhibition, primary screen. NS3h Cy5-dT15 DNA binding, fluorescence polarization. 16,000 compounds, 1.6% hits. inhibition, % at 100 µM. AID 687043;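 active means inhibition above the average over every tested compound plus 3 SD, cut at about 40% in these data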
Cy5 interf NS3h – enhances or quenches Cy5 fluorescence in NS3h assay; Cy5-dT15 DNA with NS3h, fluorescence interference; actives lie on both sides; signal over control mean, under 1 quenches; fluorescence interference ratio at 100 µM; AID 720488; 16,000 compounds, 6% hits;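 active means compound fluorescence over control fluorescence at most 0.8, a quencher, or at least a set upper limit, an enhancer; inactive means ratio between 0.8 and the set upper limit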
HCV NS3h conf – confirmation of hepatitis C virus NS3 helicase inhibitors | shares compounds with NS3h inh CB | NS3h binding to Cy5-dT15 DNA, fluorescence polarization | inhibition, % at 100 µM | 240 compounds, 20% hits;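 active means percent inhibition of 50% or more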
SSB FP counter – disrupts E. coli SSB binding to DNA in counter-screen | 240 compounds, 40% hits | shares compounds with NS3h inh CB | inhibition, % at 100 µM | E. coli SSB binding Cy5-dT15, fluorescence polarization;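 active means inhibition of at least 50%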;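 further: displacers lower Cy5 polarization so higher inhibition means more SSB displaced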
Target sequence (P0AGE0 whole entry, looked up): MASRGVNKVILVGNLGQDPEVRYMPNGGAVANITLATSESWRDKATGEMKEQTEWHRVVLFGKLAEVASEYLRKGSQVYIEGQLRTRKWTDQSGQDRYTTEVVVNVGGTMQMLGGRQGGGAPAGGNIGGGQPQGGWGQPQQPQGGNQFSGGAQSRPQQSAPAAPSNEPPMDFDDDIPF
Cy5 SSB interf – Cy5 fluorescence interference in NS3h counter-screen; fluorescence interference ratio at 100 µM; 240 compounds, 8% hits; shares compounds with NS3h inh CB; AID 720487; Cy5-dT15/E. coli SSB fluorescence interference; actives lie on both sides;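 active means fluorescence interference ratio at or above 1.2, signal boosting, or at or below 0.8, signal quenching; inactive means ratio between 0.8 and 1.2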;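 further: ratio of compound well signal to mean negative control signal so 1 means no effect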
Cy5 fluor confirm – confirmation counter-screen for HCV NS3 helicase inhibitors: fluorescence interference; shares compounds with NS3h inh CB; Cy5-dT15 DNA/NS3h fluorescence interference counterscreen; fluorescence interference ratio at 100 µM, hits read low; 240 compounds, 44% hits;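 active means fluorescence interference ratio at or below 0.8 quencher or at or above a set limitenhancer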;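 further: ratio of compound fluorescence to mean of negative controls so 1 means no interference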
The depositor's hits bear a star. Compounds with a hit are over-represented: about 7.6% of the library has one in this group of screens.

SMILES	NS3h inh CB	Cy5 interf NS3h	others
CCOc1cc(/C=C2/SC(=S)NC2=O)cc(Br)c1OCc1ccc(F)cc1	83*	1	HCV NS3h conf=8;SSB FP counter=24;Cy5 SSB interf=0.94;Cy5 fluor confirm=0.98
CCOC(=O)c1cccc(N2C(=O)C=CC2=O)c1	55*	0.94	HCV NS3h conf=34;SSB FP counter=10;Cy5 SSB interf=0.96;Cy5 fluor confirm=0.86
COc1ccc(/C=C2\SC(=O)N(c3cccc(O)c3)C2=O)cc1	12	0.95
CC1=NN(C(=O)c2ccc(Cl)cc2)C(O)(c2cccnc2)C1 (stereo not given)	-4	0.96
Cc1ccc(C(O)(CNCc2ccccc2)c2ccc(Br)cc2)cc1 (stereo not given)	7	0.93
CC1=C/C(=N/N=C2\NC(=O)C(CC(=O)Nc3ccc(C(=O)O)cc3)S2)CC(C)(C)C1 (stereo not given)	89*	1.1	HCV NS3h conf=62*;SSB FP counter=95*;Cy5 SSB interf=0.89;Cy5 fluor confirm=0.75*
O=C(Nc1ccccc1C(=O)O)c1ccc(NC(=O)C(c2ccccc2)c2ccccc2)cc1	14	1
O=C1C=CC(=O)N1c1cccc(Cl)c1	55*	1	HCV NS3h conf=48;SSB FP counter=9;Cy5 SSB interf=0.97;Cy5 fluor confirm=0.89
CCOC(=O)c1c(NC(=O)Cn2nc(C(F)(F)F)cc2C)sc2c1CCC(C)C2 (stereo not given)	6	0.98
O=C1NC(=O)N(c2ccccc2Cl)C(=O)/C1=C\C=C\c1ccco1	62*	1.2*	HCV NS3h conf=51*;SSB FP counter=96*;Cy5 SSB interf=1.2*;Cy5 fluor confirm=0.93
Cc1ccc(N2C(=O)/C(=C/c3ccc(OCc4cccc(C(=O)O)c4)cc3)C(=O)NC2=S)cc1	28	1.1
Cc1cc(C)c([N+](=O)[O-])cc1-c1ccc(/C=c2\sc3nc4ccccc4n3c2=O)o1	121*	1.6*	HCV NS3h conf=14;SSB FP counter=32;Cy5 SSB interf=0.93;Cy5 fluor confirm=0.83
N#CC(C#N)=Cc1ccc(-c2ccc(Cl)c(C(=O)O)c2)o1	43*	1.1	HCV NS3h conf=23;SSB FP counter=41;Cy5 SSB interf=0.97;Cy5 fluor confirm=0.79*
Cc1ccc2nc(/C(C#N)=C/c3cc([N+](=O)[O-])ccc3Cl)[nH]c2c1	0	0.96
O=C(/C=C/c1cccc(N2C(=O)c3ccccc3C2=O)c1)c1cccc(N2C(=O)c3ccccc3C2=O)c1	8	1.2
O=[N+]([O-])c1cc(S(=O)(=O)Nc2ccc(O)c(Br)c2)ccc1Cl	2	0.92
CC(=O)C1=C(O)CCC1=Nc1ccccc1	12	1
O=C(Nc1nc(-c2ccc(Cl)cc2)cs1)c1cccs1	40	1.2	HCV NS3h conf=27;SSB FP counter=19;Cy5 SSB interf=0.97;Cy5 fluor confirm=0.77*
C=C1CSc2nc(=O)c3c4c(sc3n21)CCC4	6	0.94
Cc1nc(-c2cccc([N+](=O)[O-])c2)cs1	4	1
CCN(CC)c1ccc(/C=C2\C(=O)NC(=O)N(c3ccccc3OC)C2=O)cc1	4	1.1
COc1ccc(/C=C2\C(=O)NC(=O)N(c3cc(C)cc(C)c3)C2=O)cc1I	11	1.1
CCN(CC)c1ccc(/C=C2/C(=O)NC(=O)N(c3ccccc3)C2=O)cc1	86*	3.2*	HCV NS3h conf=30;SSB FP counter=26;Cy5 SSB interf=1.6*;Cy5 fluor confirm=1.8*
CCOC(=O)c1sc(NC(=O)CCCOc2ccc(Cl)cc2Cl)nc1C	22	0.97	HCV NS3h conf=2;SSB FP counter=2;Cy5 SSB interf=0.97;Cy5 fluor confirm=0.75*
COc1ccccc1OCCCOc1ccc(Cl)c(C)c1	7	0.98
SMILES	NS3h inh CB	Cy5 interf NS3h	others
CC(C)c1ccc(/C=C2\SC(=S)N(C3CCS(=O)(=O)C3)C2=O)cc1 (stereo not given)	-1	0.95
O=C(N/C(=C/c1cccs1)c1nc2ccccc2[nH]1)c1ccccc1	23	1	HCV NS3h conf=20;SSB FP counter=36;Cy5 SSB interf=0.96;Cy5 fluor confirm=0.77*
CC(=O)Nc1ccc(NC(=O)c2ccc(C)cc2)cc1	4	1
FC(F)(F)c1nc2ccccc2nc1-c1ccccc1	4	0.93
COc1cc(/C=C2\C(=O)NC(=O)N(c3cc(C)cc(C)c3)C2=O)cc([N+](=O)[O-])c1O	60*	1.1	HCV NS3h conf=16;SSB FP counter=51*;Cy5 SSB interf=0.85;Cy5 fluor confirm=0.74*
CN(C1=NC(=O)/C(=C\C=C\c2ccccc2)S1)c1ccc(O)cc1	52*	0.97	HCV NS3h conf=21;SSB FP counter=2;Cy5 SSB interf=0.93;Cy5 fluor confirm=0.69*
CC1(C)CC(=O)C2=C(C1)c1c(ccc3ccccc13)NC2c1ccccc1F (stereo not given)	21	0.75*
O=C1C(=Cc2ccccc2F)C(=O)c2ccccc21	61*	0.99	HCV NS3h conf=37;SSB FP counter=10;Cy5 SSB interf=0.96;Cy5 fluor confirm=0.74*
COC(=O)c1c(C)oc2cc(Br)c(OCc3ccc(F)cc3)cc12	4	1.1
Cc1ccc2oc(Nc3nc(C)cc(=O)[nH]3)nc2c1	8	1
C=CCN1C(=O)NC(=O)/C(=C/C=C/c2ccco2)C1=O	78*	1.3*	HCV NS3h conf=46;SSB FP counter=41;Cy5 SSB interf=1.1;Cy5 fluor confirm=0.76*
COc1cc(/C=N\NC(=O)CSCc2ccc([N+](=O)[O-])cc2)cc(OC)c1OC	-1	1
O=C1c2ccc(S(=O)(=O)c3ccc4c(c3)C(=O)N(Cc3cccnc3)C4=O)cc2C(=O)N1Cc1cccnc1	-3	0.93
Cc1ccccc1NC(=O)c1c(NC(=O)c2ccc([N+](=O)[O-])cc2)sc2c1CCC2	4	0.95
CCC(C(=O)N1CCOCC1)c1ccccc1 (stereo not given)	-1	1.1
COCCCn1c(O)c(C2=c3ccccc3=NC2=O)sc1=S	20	1
C=CCNC(=O)c1ccc(-c2ccc([N+](=O)[O-])cc2)o1	24	0.96
Cc1ccc(N2C(=O)C=CC2=O)c(Br)c1	76*	1	HCV NS3h conf=62*;SSB FP counter=7;Cy5 SSB interf=0.94;Cy5 fluor confirm=0.96
COc1cc(/C=C2\C(=O)NC(=O)N(c3ccc(Cl)cc3)C2=O)cc(I)c1OC	10	1.1
CC12CC3(C)CC(C)(C1)CC(C(=O)NN)(C2)C3	1	1
O=C(NCc1ccccc1)c1nn2c(c1Br)NC(c1cccs1)CC2C(F)(F)F (stereo not given)	10	0.99
CC(C)=C1C2C=CC1C1C(=O)N(c3ccccc3[N+](=O)[O-])C(=O)C21 (stereo not given)	8	0.98
CCOC(=O)c1c(NC(=O)/C=C/c2ccc(C)o2)sc(C)c1C	61*	0.99	HCV NS3h conf=2;SSB FP counter=3;Cy5 SSB interf=0.97;Cy5 fluor confirm=0.74*
COc1cccc(NC(=O)COc2cc(C)c(Cl)c(C)c2)c1	10	0.88
Cc1cc(C)cc(NC(=O)c2ccc(F)cc2)c1	12	1
SMILES	NS3h inh CB	Cy5 interf NS3h	others
CC(=O)Nc1ccccc1NC(=O)c1cccc(Br)c1	3	1.1
O=C1NC(=S)NC(=O)C1=Cc1ccc(OCc2ccccc2Cl)cc1	48*	0.89	HCV NS3h conf=1;SSB FP counter=61*;Cy5 SSB interf=0.92;Cy5 fluor confirm=0.75*
COc1ccc(C(=O)c2coc3ccc(O)cc23)cc1	16	1
COc1ccc(S(=O)(=O)N(CCc2ccccc2)CC(=O)Nc2ccccc2Cl)cc1	17	0.98
N#CCc1ccc(NC(=O)c2cc(Cl)cc(Cl)c2O)cc1	-6	0.95
COc1ccc(N(CC(=O)Nc2cccc(Cl)c2)S(=O)(=O)c2ccc(C)cc2)c(OC)c1	13	0.98
CC(=O)NC1=NN(C(C)=O)C(c2ccc(Cl)cc2Cl)S1 (stereo not given)	6	1
C=CCN1C(=O)/C(=C2\SC(=S)N(Cc3ccco3)C2=O)c2ccccc21	17	0.98
COc1nsnc1NS(=O)(=O)c1ccc(NC(=S)NC(=O)c2sc3cc(F)ccc3c2Cl)cc1	94*	1	HCV NS3h conf=38;SSB FP counter=5;Cy5 SSB interf=1;Cy5 fluor confirm=0.76*
O=C1C(=Cc2cccc(Cl)c2)C(=O)c2ccccc21	4	1

Screens from PubChem BioAssay.
